Measurements from PubChem BioAssay (EPA / NIEHS).
Where a structure was tested more than once in an assay, its records may differ in their call. Calls of active or inactive are those of the source. Rule for the calls: active = hit-call score of the fitted dose curve at least 0.9, where 1 is the maximum; inactive = score below 0.9.

What was measured:
[1] = target: Nuclear respiratory factor 1 (Homo sapiens) (UniProt Q16656); experiment: ATG_NRF1_CIS: Attagene CIS-FACTORIAL HepG2 Assay for human Nuclear Respiratory Factor 1 (NRF1) Orphan Gene (AID 2282987); conditions: HepG2 NRF1 cis-element reporter, Attagene multiplex; actives raise or lower the signal
Sequence of Nuclear respiratory factor 1 (Homo sapiens) (Q16656 whole entry, looked up): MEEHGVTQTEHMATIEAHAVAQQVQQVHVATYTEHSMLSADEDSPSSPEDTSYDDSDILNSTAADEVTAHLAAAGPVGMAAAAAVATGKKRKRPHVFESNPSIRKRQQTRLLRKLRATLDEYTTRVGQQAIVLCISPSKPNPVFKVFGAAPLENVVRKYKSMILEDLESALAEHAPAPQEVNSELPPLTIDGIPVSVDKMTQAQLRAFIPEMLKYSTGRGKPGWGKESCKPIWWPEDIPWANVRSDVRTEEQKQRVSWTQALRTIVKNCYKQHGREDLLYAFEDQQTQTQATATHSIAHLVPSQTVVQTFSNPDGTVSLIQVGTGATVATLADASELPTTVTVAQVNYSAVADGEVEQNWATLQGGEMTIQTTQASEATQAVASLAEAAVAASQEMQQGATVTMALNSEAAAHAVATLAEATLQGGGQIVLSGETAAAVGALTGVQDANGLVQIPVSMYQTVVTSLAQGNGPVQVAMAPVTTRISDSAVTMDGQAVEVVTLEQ
Method in brief: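 Human hepatoma HepG2 cells carrying transfected promoter-regulated reporter units were incubated with test chemicals for 24 h. Reporter transcripts were measured by RT-PCR plus capillary electrophoresis, and endpoints derived by bidirectional fitting with DMSO as baseline.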

[2] = ATG_NFI_CIS: Attagene CIS-FACTORIAL HepG2 Assay for human Nuclear Factor I (NFI) (AID 2282989); conditions: HepG2 cis-regulatory reporter, NFI response element transcription; actives raise or lower the signal
Method in brief: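 After transient transfection of HepG2 with cis-promoter reporter constructs and 24 h dosing, RNA is reverse-transcribed, amplified, 6-FAM end-labelled and HpaI-digested before capillary analysis. Bidirectional curve fitting against DMSO.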

[3] = target: Myc proto-oncogene protein (Homo sapiens) (UniProt P01106); experiment: ATG_Myc_CIS: Attagene CIS-FACTORIAL HepG2 Assay for human Myelocytomatosis (Myc) Proto-Oncogene Transcription Factor (AID 2282990); conditions: HepG2, Attagene cis-reporter transcription factor activity; actives raise or lower the signal
Sequence of Myc proto-oncogene protein (Homo sapiens) (P01106 whole entry, looked up): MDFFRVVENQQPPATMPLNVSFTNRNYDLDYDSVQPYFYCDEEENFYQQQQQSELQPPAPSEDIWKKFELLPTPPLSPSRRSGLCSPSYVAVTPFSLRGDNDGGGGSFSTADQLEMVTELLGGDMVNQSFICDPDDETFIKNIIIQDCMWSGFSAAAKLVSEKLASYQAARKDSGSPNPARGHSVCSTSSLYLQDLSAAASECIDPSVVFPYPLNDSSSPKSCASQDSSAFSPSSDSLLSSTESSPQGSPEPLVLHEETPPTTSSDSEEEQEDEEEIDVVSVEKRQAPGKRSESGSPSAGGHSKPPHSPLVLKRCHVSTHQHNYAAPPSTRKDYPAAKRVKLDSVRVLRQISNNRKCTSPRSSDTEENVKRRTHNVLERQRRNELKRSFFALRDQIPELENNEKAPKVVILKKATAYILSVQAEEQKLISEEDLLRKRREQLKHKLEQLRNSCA
Method in brief: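 HepG2 cells transiently transfected with multiple cis-promoter-driven reporter transcription units, so endogenous TF activity is read. After 24 h compound exposure, reporter mRNA was quantified by RT-PCR, 6-FAM labelling, HpaI digestion and capillary electrophoresis; bidirectional fit versus DMSO.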

[4] = ATG_NF_kB_CIS: Attagene CIS-FACTORIAL HepG2 Assay for human Nuclear Factor Kappa B (NF-kB) (AID 2282991); conditions: HepG2 Attagene cis-factorial NF-kB reporter mRNA; actives raise or lower the signal
Method in brief: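 Multiplexed cis-reporter assay in transiently transfected HepG2. 24 h treatment; RNA isolated, RT-PCR, labelled fragments resolved by CE. DMSO baseline.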

[5] = ATG_NRF2_ARE_CIS: Attagene CIS-FACTORIAL HepG2 Assay for human Nuclear Factor Erythroid 2 Related Factor 2 (NFR2) response to Antioxidant Response Elements (ARE) (AID 2282992); conditions: HepG2 Attagene ARE/NRF2 reporter, transcription factor activity; actives raise or lower the signal
Method in brief: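 Readout: reporter mRNA quantified by RT-PCR plus FAM-labelled primer extension, HpaI digestion and capillary electrophoresis, 24 h after dosing transfected HepG2 cells. Gain or loss of signal is fitted bidirectionally against DMSO baseline.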

[6] = ATG_Oct_MLP_CIS: Attagene CIS-FACTORIAL HepG2 Assay for human Octamer-Binding Transcription Factor (Oct) (AID 2282993); conditions: HepG2 Attagene cis-factorial Oct reporter, mRNA; actives raise or lower the signal
Method in brief: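 Cells of the HepG2 line express promoter-controlled reporter sequences whose mRNA levels, after 24 h treatment, are measured by RT-PCR and capillary electrophoresis. Increases and decreases are scored relative to DMSO.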

[7] = BSK_3C_TissueFactor: BioMAP Diversity Plus: 3C Assay for Tissue Factor Biomarker Activity (AID 2282997); conditions: BioMAP 3C HUVEC, tissue factor biomarker readout; actives raise or lower the signal
Method in brief: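 In this endothelial system, HUVEC are treated for 24 h and Tissue Factor is assessed by ELISA, normalised to DMSO.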

[8] = BSK_3C_uPAR: BioMAP Diversity Plus: 3C Assay for Urokinase-type plasminogen activator receptor (uPAR) Biomarker Activity (AID 2282998); conditions: BioMAP 3C HUVEC, uPAR biomarker ELISA; actives raise or lower the signal
Method in brief: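 Endothelial primary cells of human umbilical vein origin received test chemical; 24 h later uPAR was assayed by ELISA. Fitting was bidirectional, DMSO as negative control.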

[9] = BSK_3C_VCAM1: BioMAP Diversity Plus: 3C Assay for Vascular cell adhesion molecule 1 (VCAM1) Biomarker Activity (AID 2282999); conditions: BioMAP 3C HUVEC, VCAM1 ELISA, cytokine-stimulated; actives raise or lower the signal
Method in brief: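 Vascular primary endothelium (human umbilical vein) was exposed to chemicals and assayed 24 h later. VCAM-1 levels came from ELISA, with DMSO serving as baseline for bidirectional fitting.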

[10] = target: Cellular tumor antigen p53 (Homo sapiens) (UniProt P04637); experiment: ATG_p53_CIS: Attagene CIS-FACTORIAL HepG2 Assay for human p53 Transcription Factor (AID 2282994); conditions: HepG2 p53 cis-element reporter, Attagene mRNA; actives raise or lower the signal
Sequence of Cellular tumor antigen p53 (Homo sapiens) (P04637 whole entry, looked up): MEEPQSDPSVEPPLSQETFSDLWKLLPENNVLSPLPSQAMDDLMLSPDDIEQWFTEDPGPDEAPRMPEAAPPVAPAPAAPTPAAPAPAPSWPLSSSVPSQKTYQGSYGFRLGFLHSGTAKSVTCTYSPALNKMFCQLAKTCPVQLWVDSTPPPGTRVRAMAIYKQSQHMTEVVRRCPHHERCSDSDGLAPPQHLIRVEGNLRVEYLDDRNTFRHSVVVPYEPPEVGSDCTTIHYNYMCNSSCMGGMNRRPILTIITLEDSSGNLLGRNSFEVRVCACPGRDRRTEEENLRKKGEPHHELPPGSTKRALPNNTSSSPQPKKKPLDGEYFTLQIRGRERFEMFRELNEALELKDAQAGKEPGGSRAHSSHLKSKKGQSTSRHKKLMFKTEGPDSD
Method in brief: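 Read-out: reporter mRNA by RT-PCR plus capillary electrophoresis with fluorescence detection. Human HepG2 liver cells carried transfected multi-reporter cis-element constructs, dosed 24 h. Gain or loss of signal fitted bidirectionally against DMSO control.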

Measured: AC50

N#CC(CCc1ccc(Cl)cc1)(Cn1cncn1)c1ccccc1 (stereo not drawn)
active: [5] 10.3 µM
not listed: [10]
inactive: all other assays above

CC(C)(C)c1ccc(CSc2cnn(C(C)(C)C)c(=O)c2Cl)cc1
inactive: [2] | [3] | [7] | [9]
active: [1] 19.1 µM | [5] 0.0912 µM | [6] 0.024 µM | [8] 8.48 µM

COC(=O)N(OC)c1ccccc1COc1ccn(-c2ccc(Cl)cc2)n1
active: [5] 0.635 µM | [6] 0.702 µM | [8] 20 µM
not listed: [4] | [10]
inactive: all other assays above

N#Cc1nn(-c2c(Cl)cc(C(F)(F)F)cc2Cl)c(N)c1S(=O)C(F)(F)F (stereo not drawn)
active: [5] 5.51 µM | [6] 10.2 µM | [8] 22 µM
inactive: [1] | [2] | [3] | [5] | [6] | [7] | [9]

CCOc1cc(Oc2ccc(C(F)(F)F)cc2Cl)ccc1[N+](=O)[O-]
active: [3] 30.3 µM | [5] 13.7 µM | [6] 13.7 µM
not listed: [10]
inactive: all other assays above

Cc1c(F)c(F)c(COC(=O)C2C(/C=C(\Cl)C(F)(F)F)C2(C)C)c(F)c1F (stereo not drawn)
not listed: [10]
inactive: all other assays above

CCOP(=S)(OCC)SCn1c(=O)oc2cc(Cl)ccc21
active: [5] 16 µM | [6] 14.1 µM
not listed: [4]
inactive: all other assays above

CCON=C(CC)C1=C(O)CC(c2c(C)cc(C)cc2C)CC1=O (stereo not drawn)
not listed: [10]
inactive: all other assays above

Cc1cc(Cl)ccc1OCC(=O)O
not listed: [4] | [10]
inactive: all other assays above

COC(=O)C=C(C)OP(=O)(OC)OC
active: [5] 50 µM
not listed: [4] | [10]
inactive: all other assays above

COc1cnc(OC)n2nc(NS(=O)(=O)c3c(OCC(F)F)cccc3C(F)(F)F)nc12
not listed: [4] | [10]
inactive: all other assays above

CCNc1nc(Cl)nc(NCC)n1
not listed: [4]
inactive: all other assays above

CCCN(CCC)c1c([N+](=O)[O-])cc(S(N)(=O)=O)cc1[N+](=O)[O-]
active: [7] 34.7 µM [middle of 4 runs] | [8] 31.8 µM [middle of 4 runs] | [9] 38.1 µM [middle of 4 runs]
not listed: [10]
inactive: all other assays above

CC(C)Oc1cc(-n2nc(C(C)(C)C)oc2=O)c(Cl)cc1Cl
active: [5] 7.62 µM | [6] 10.6 µM | [8] 32 µM | [9] 25.4 µM
not listed: [10]
inactive: all other assays above

CCc1nn(C)c(C(=O)NCc2ccc(C(C)(C)C)cc2)c1Cl
active: [2] 0.353 µM | [4] 0.709 µM | [5] 0.214 µM | [6] 0.397 µM | [7] 20 µM | [8] 26.7 µM | [9] 31.8 µM
inactive: [1] | [3]

CCCCOC(=O)c1ccccc1C(=O)OCCCC
active: [5] 62.4 µM [middle of 5 runs]
not listed: [10]
inactive: all other assays above

CC1=C(C(=O)Nc2ccccc2)SCCO1
active: [5] 16.6 µM
not listed: [4] | [10]
inactive: all other assays above
